Experimental findings from PubChem BioAssay (EPA / NIEHS) are described below.

Details in all cases: mRNA level, 48 h; actives raise or lower the signal
Read-out in assay [1]: Cytochrome P450 7A1 (Homo sapiens) (UniProt P22680)
The assay is described as follows: LTEA_HepaRG_CYP7A1: Life Technologies and Expression Analysis (LTEA) Assay for Cytochrome P450 7A1 (CYP7A1) using HepaRG (AID 2283496). The method, boiled down: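 HepaRG cells plated 48 h, then switched to serum-free induction medium and exposed in duplicate for 48 h to 8-point half-log series from 100 uM in 0.5% DMSO. CYP7A1 mRNA by qRT-PCR (TaqMan), normalized to ACTB/GAPDH/POLR2A; bidirectional fit versus DMSO.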

Read-out in assay [2]: Glutathione S-Transferase (GSTA2), GSTA2 (gene 2939)
As to the kind of experiment: LTEA_HepaRG_GSTA2: Life Technologies and Expression Analysis (LTEA) Assay for Glutathione S-Transferase (GSTA2) using HepaRG (AID 2283497). The method, boiled down:
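Human HepaRG cells, plated 48 h, then exposed in serum-free induction medium for 48 h to eight half-log concentrations up to 100 uM in 0.5% DMSO, duplicate. GSTA2 mRNA by qRT-PCR, normalized to ACTB/GAPDH/POLR2A; bidirectional fit versus DMSO.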

Read-out in assay [3]: Glutamate-cysteine ligase catalytic (GCLC), GCLC (gene 2729)
The assay is described as follows: LTEA_HepaRG_GCLC: Life Technologies and Expression Analysis (LTEA) Assay for Glutamate-cysteine ligase catalytic (GCLC) using HepaRG (AID 2283498). The method, boiled down: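 Differentiated human HepaRG cells, plated 48 h then switched to serum-free induction medium, were exposed in duplicate for 48 h to 8 half-log concentrations topping at 100 uM in 0.5% DMSO. GCLC mRNA was quantified by qRT-PCR against ACTB, GAPDH and POLR2A.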

Read-out in assay [4]: growth arrest and DNA damage 45 (GADD45G), GADD45G (gene 10912)
The assay is described as follows: LTEA_HepaRG_GADD45G: Life Technologies and Expression Analysis (LTEA) Assay for growth arrest and DNA damage 45 (GADD45G) using HepaRG (AID 2283499). Put shortly:
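Differentiated human HepaRG cells in serum-free induction medium were exposed for 48 h to 8 half-log concentrations up to 100 uM in 0.5% DMSO, in duplicate. GADD45G mRNA was measured by TaqMan qRT-PCR, normalised to ACTB, GAPDH and POLR2A, and fitted bidirectionally against DMSO.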

Read-out in assay [5]: Glutamate-cysteine ligase regulatory (GCLM), GCLM (gene 2730)
As to the kind of experiment: LTEA_HepaRG_GCLM: Life Technologies and Expression Analysis (LTEA) Assay for Glutamate-cysteine ligase regulatory (GCLM) using HepaRG (AID 2283500). The method, boiled down: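 Differentiated HepaRG cells exposed 48 h in serum-free induction medium to eight half-log concentrations up to 100 uM (0.5% DMSO). GCLM mRNA by TaqMan qRT-PCR, normalized to ACTB, GAPDH and POLR2A; bidirectional fit versus DMSO.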

Read-out in assay [6]: Heat shock 70 kDa protein 1 (HSPA1A), gene 3303
As to the kind of experiment: LTEA_HepaRG_HSPA1A: Life Technologies and Expression Analysis (LTEA) Assay for Heat shock 70 kDa protein 1 (HSPA1A) using HepaRG (AID 2283502). Put shortly: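 Human HepaRG cells in serum-free induction medium were exposed in duplicate for 48 h to 8 half-log concentrations, highest 100 uM, in 0.5% DMSO. HSPA1A mRNA read by TaqMan qRT-PCR, normalized to ACTB, GAPDH, POLR2A, fitted bidirectionally against DMSO.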

Read-out in assay [7]: Hypoxia-inducible factor 1-alpha (Homo sapiens) (UniProt Q16665)
As to the kind of experiment: LTEA_HepaRG_HIF1A: Life Technologies and Expression Analysis (LTEA) Assay for Hypoxia-inducible factor 1 (HIF1A) Trancription factor using HepaRG (AID 2283503). Put shortly:
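Differentiated HepaRG cells in serum-free induction medium exposed 48 h, in duplicate, to 8-point half-log series from 100 uM in 0.5% DMSO. HIF1A mRNA measured by TaqMan qRT-PCR, normalized to ACTB/GAPDH/POLR2A, fitted bidirectionally versus DMSO.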

Read-out in assay [8]: 3-Hydroxy-3-Methylglutaryl-CoA Synthase 2 (HMGCS2), HMGCS2 (gene 3158)
As to the kind of experiment: LTEA_HepaRG_HMGCS2: Life Technologies and Expression Analysis (LTEA) Assay for 3-Hydroxy-3-Methylglutaryl-CoA Synthase 2 (HMGCS2) using HepaRG (AID 2283504). The method, boiled down:
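Differentiated human HepaRG cells were exposed in duplicate for 48 h in serum-free induction medium to eight concentrations (top 100 uM, half-log steps, 0.5% DMSO). HMGCS2 mRNA was quantified by TaqMan qRT-PCR, normalised to ACTB, GAPDH and POLR2A, then fitted bidirectionally against DMSO.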

Read-out in the next assay: HGF (gene 3082)
The assay is described as follows: LTEA_HepaRG_HGF: Life Technologies and Expression Analysis (LTEA) Assay for Hepatocyte Growth Facto (HGF) using HepaRG (AID 2283505). The method, boiled down:
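Differentiated human HepaRG cells in serum-free induction medium were exposed in duplicate for 48 h to eight concentrations (top 100 uM, half-log steps, 0.5% DMSO). HGF mRNA was quantified by qRT-PCR, normalized to ACTB, GAPDH and POLR2A.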

Read-out in assay [9]: Insulin Like Growth Factor 1 (IGF1), IGF1 (gene 3479)
The assay is described as follows: LTEA_HepaRG_IGF1: Life Technologies and Expression Analysis (LTEA) Assay for Insulin Like Growth Factor 1 (IGF1) using HepaRG (AID 2283506). Put shortly: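 Differentiated HepaRG cells in serum-free induction medium, exposed 48 h in duplicate to 8 half-log concentrations up to 100 uM in 0.5% DMSO. IGF1 mRNA by Fluidigm qRT-PCR, normalised to ACTB, GAPDH and POLR2A.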

Read-out in assay [10]: Intercellular Adhesion Molecule 1 (ICAM1), ICAM1 (gene 3383)
The assay is described as follows: LTEA_HepaRG_ICAM1: Life Technologies and Expression Analysis (LTEA) Assay for Intercellular Adhesion Molecule 1 (ICAM1) using HepaRG (AID 2283507). The method, boiled down: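 Differentiated HepaRG cells in serum-free induction medium were exposed in duplicate for 48 h to eight half-log concentrations up to 100 uM in 0.5% DMSO. Transcript levels were measured by qRT-PCR normalized to ACTB, GAPDH and POLR2A; bidirectional fits relative to DMSO.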

Read-out in assay [11]: Insulin-like growth factor-binding protein 1 (IGFBP1), IGFBP1 (gene 3484)
As to the kind of experiment: LTEA_HepaRG_IGFBP1: Life Technologies and Expression Analysis (LTEA) Assay for Insulin-like growth factor-binding protein 1 (IGFBP1) using HepaRG (AID 2283508). The method, boiled down: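 Differentiated human HepaRG cells in serum-free induction medium were exposed in duplicate for 48 h to eight concentrations, top 100 uM with half-log dilutions, in 0.5% DMSO. Transcript levels came from qRT-PCR normalised to ACTB, GAPDH and POLR2A, fitted bidirectionally against DMSO.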

Read-out in assay [12]: Interleukin 6 (IL6), IL6 (gene 3569)
The assay is described as follows: LTEA_HepaRG_IL6: Life Technologies and Expression Analysis (LTEA) Assay for Interleukin 6 (IL6) using HepaRG (AID 2283509). Put shortly: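 Differentiated human HepaRG cells, plated 48 h then switched to serum-free induction medium, were exposed in duplicate for 48 h to eight half-log concentrations up to 100 uM in 0.5% DMSO. IL6 mRNA measured by qRT-PCR, normalized to ACTB/GAPDH/POLR2A.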

Read-out in assay [13]: Interleukin 6 Receptor (IL6R), IL6R (gene 3570)
As to the kind of experiment: LTEA_HepaRG_IL6R: Life Technologies and Expression Analysis (LTEA) Assay for Interleukin 6 Receptor (IL6R) using HepaRG (AID 2283510). Put shortly:
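Differentiated HepaRG cells, plated 48 h, then exposed in duplicate for 48 h in serum-free induction medium to 8 half-log concentrations (top 100 uM, 0.5% DMSO). IL6R mRNA measured by TaqMan qRT-PCR, normalized to ACTB/GAPDH/POLR2A; bidirectional fit vs DMSO.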

Read-out in assay [14]: Potassium channel subfamily K member 1 (KCNK1), KCNK1 (gene 3775)
As to the kind of experiment: LTEA_HepaRG_KCNK1: Life Technologies and Expression Analysis (LTEA) Assay for Potassium channel subfamily K member 1 (KCNK1) using HepaRG (AID 2283511). Put shortly: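 Differentiated human HepaRG cells in serum-free induction medium were exposed in duplicate for 48 h to 8 half-log concentrations up to 100 uM in 0.5% DMSO. KCNK1 mRNA was measured by TaqMan qRT-PCR, normalized to ACTB, GAPDH and POLR2A, and fitted bidirectionally versus DMSO.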

Read-out in assay [15]: Keratin 19 (KRT19), KRT19 (gene 3880)
The assay is described as follows: LTEA_HepaRG_KRT19: Life Technologies and Expression Analysis (LTEA) Assay for Keratin 19 (KRT19) using HepaRG (AID 2283512). Put shortly: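 Differentiated human HepaRG cells, plated 48 h, were exposed in duplicate for 48 h in serum-free induction medium to eight half-log concentrations up to 100 uM in 0.5% DMSO. KRT19 mRNA was quantified by qRT-PCR, normalized to ACTB, GAPDH and POLR2A, and fitted bidirectionally versus DMSO.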

Read-out in assay [16]: JUN Transcription Factor, JUN (gene 3725)
The assay is described as follows: LTEA_HepaRG_JUN: Life Technologies and Expression Analysis (LTEA) Assay for JUN Transcription Factor using HepaRG (AID 2283513). The method, boiled down: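 HepaRG cells, 48 h post-plating, exposed 48 h in serum-free induction medium to 8-point half-log series (top 100 uM, 0.5% DMSO), duplicate; mRNA by qRT-PCR (TaqMan, Fluidigm), normalized to ACTB/GAPDH/POLR2A; bidirectional fit vs DMSO.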

Read-out in assay [17]: Lipase C (LIPC), LIPC (gene 3990)
As to the kind of experiment: LTEA_HepaRG_LIPC: Life Technologies and Expression Analysis (LTEA) Assay for Lipase C (LIPC) using HepaRG (AID 2283514). The method, boiled down:
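Differentiated human HepaRG cells in serum-free induction medium were exposed in duplicate for 48 h to eight concentrations (top 100 uM, half-log steps, 0.5% DMSO). LIPC mRNA was quantified by TaqMan qRT-PCR, normalized to ACTB, GAPDH and POLR2A, with bidirectional fitting versus DMSO.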

Read-out in assay [18]: Lipoprotein lipase (LPL), LPL (gene 4023)
As to the kind of experiment: LTEA_HepaRG_LPL: Life Technologies and Expression Analysis (LTEA) Assay for Lipoprotein lipase (LPL) using HepaRG (AID 2283515). Put shortly: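 Differentiated human HepaRG cells in serum-free induction medium were exposed in duplicate for 48 h to eight half-log concentrations (top 100 uM) in 0.5% DMSO. LPL mRNA was quantified by TaqMan qRT-PCR, normalized to ACTB, GAPDH and POLR2A.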

Read-out in assay [19]: Glutathione S-transferase M3 (GSTM3), GSTM3 (gene 2947)
The assay is described as follows: LTEA_HepaRG_GSTM3: Life Technologies and Expression Analysis (LTEA) Assay for Glutathione S-transferase M3 (GSTM3) using HepaRG (AID 2283501). The method, boiled down: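 Differentiated HepaRG cells in serum-free induction medium were exposed in duplicate for 48 h to 8 half-log concentrations up to 100 uM in 0.5% DMSO. GSTM3 mRNA was measured by TaqMan qRT-PCR, normalized to ACTB/GAPDH/POLR2A, and fitted bidirectionally versus DMSO.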

Molecules are shown by their SMILES. The source made the active and inactive calls. How the source made its calls: active means hit-call score of the fitted dose curve at least 0.9, where 1 is the maximum; inactive means score below 0.9.

Sequence of Hypoxia-inducible factor 1-alpha (Homo sapiens) (Q16665 whole entry, looked up): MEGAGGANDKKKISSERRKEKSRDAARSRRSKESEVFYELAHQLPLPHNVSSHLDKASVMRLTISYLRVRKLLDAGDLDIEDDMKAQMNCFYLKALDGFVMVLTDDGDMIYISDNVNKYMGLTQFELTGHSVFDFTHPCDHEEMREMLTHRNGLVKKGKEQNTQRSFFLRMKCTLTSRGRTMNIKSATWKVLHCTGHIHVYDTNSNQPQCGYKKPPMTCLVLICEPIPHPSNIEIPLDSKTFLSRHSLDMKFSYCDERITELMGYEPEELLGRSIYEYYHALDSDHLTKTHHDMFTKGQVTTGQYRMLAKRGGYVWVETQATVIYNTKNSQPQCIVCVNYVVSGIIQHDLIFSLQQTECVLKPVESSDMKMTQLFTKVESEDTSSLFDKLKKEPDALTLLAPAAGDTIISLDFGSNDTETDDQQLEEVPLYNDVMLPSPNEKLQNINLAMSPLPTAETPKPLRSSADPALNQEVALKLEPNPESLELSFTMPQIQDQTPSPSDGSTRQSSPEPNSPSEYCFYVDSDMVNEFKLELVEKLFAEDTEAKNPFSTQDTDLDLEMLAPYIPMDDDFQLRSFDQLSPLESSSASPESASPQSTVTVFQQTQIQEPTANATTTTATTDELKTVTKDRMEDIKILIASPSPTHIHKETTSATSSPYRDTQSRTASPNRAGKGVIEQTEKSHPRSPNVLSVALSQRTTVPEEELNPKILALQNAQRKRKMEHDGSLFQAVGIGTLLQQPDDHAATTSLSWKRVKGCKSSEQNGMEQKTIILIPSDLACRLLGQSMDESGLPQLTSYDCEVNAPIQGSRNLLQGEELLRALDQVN

In general, AC50 refers to the concentration at which the activity in the assay is half-maximal. With `CCC(CC)Nc1c([N+](=O)[O-])cc(C)c(C)c1[N+](=O)[O-]`, the call in assay [1], in [2], in assay [3], in assay [4], in assay [5] and in [6] was inactive. Moreover, the outcome (in assay [7]; in assay [8]; in the assay with HGF (gene 3082); in assay [10]; in assay [11]; in assay [12]) was inactive. For the same molecule, the call in [13], in assay [14], in assay [16], in assay [17] and in assay [18] was inactive. Besides, the figures for the AC50 in assay [9] and in assay [15] were 61.1 µM (active) and 50 µM (active), respectively.
`CSc1nnc(C(C)(C)C)c(=O)n1N`: the result in assay [1], in assay [2], in assay [3], in [4], in assay [5] and in assay [6] was inactive. The molecule was called inactive (in assay [7]; in assay [8]; with HGF (gene 3082); in [9]; in [10]; in [11]). Also, the call in assay [12], in assay [13], in assay [14], in assay [15], in [16] and in [18] was inactive.
For the molecule `CCCCOC(=O)c1ccccc1C(=O)O`, the outcome in [1], in [2], in assay [3], in assay [4], in assay [5] and in assay [19] was inactive. For the same molecule, the call (in assay [6]; in assay [7]; in assay [8]; in the assay with HGF (gene 3082); in assay [9]; in assay [10]) was inactive. Besides, the call in [11], in assay [12], in assay [13], in assay [14], in assay [15] and in [16] was inactive. In addition, the call in [17] and in [18] was inactive.
For the molecule `CN1COCN(Cc2cnc(Cl)s2)C1=N[N+](=O)[O-]`, the call in assay [1], in assay [2], in assay [3], in assay [4], in assay [5] and in assay [6] was inactive. Also, the molecule was called inactive (in assay [7]; in assay [8]; with HGF (gene 3082); in assay [9]; in assay [10]; in [11]). Also, the call in [12], in assay [13], in assay [14], in assay [15], in assay [16] and in assay [18] was inactive.
